Here are results for 45 compounds from PubChem BioAssay AID1963576 (National Center for Advancing Translational Sciences (NCATS), 2024).

The campaign covered roughly 46,000 compounds. About 60 (0.1%) were called active. Roughly 3% stayed inconclusive and do not appear here. Shown is part of a subset that was picked to be rich in actives. Values without a mark were called inactive. The call rests on the fitted dose curve; in most records, active means well fitted inhibition curve with a large enough effect; inconclusive means small, poorly fitted or top-dose-only effect; inactive means no such curve, though single readings can be large or run the other way.
Potency means the concentration at half of the fitted maximal effect.

A short description of the test: Primary qHTS assay for Inhibitors of ovarian cancer metastasis using an organotypic tumor microenvironment (TME) model. Further: nearly all actives have a fitted effect of over 65% in size.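 On Potency: count of GFP cancer cells still attached after washing and fixation.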 Conditions: SKOV3ip1-GFP adhesion/invasion on 3D omental model, fluorescence; series mostly up to 45.8 µM; activity change, negative = inhibition: at the top concentration. An excerpt: PI: Ernst Lengyel MD., Ph.D. Department of Obstetrics and Gynecology, Section of Gynecologic Oncology University of Chicago Medicine, Chicago, Illinois. The tumor microenvironment (TME) is a key determinant of metastatic efficiency. We performed a quantitative high-throughput screen (qHTS) of diverse medicinal chemistry tractable scaffolds (44,420 compounds) and pharmacologically active small molecules (386 compounds) using a layered organotypic, robust assay representing the ovarian cancer metastatic TME. This 3D model contains primary human mesothelial cells, fibroblasts, and extracellular matrix, to which fluorescently labeled ovarian cancer cells are added. Initially, 100 compounds inhibiting ovarian cancer adhesion/invasion to the 3D model in a dose-dependent manner were identified. Of those, eight compounds were confirmed active in five high-grade serous ovarian cancer cell lines and were further validated in secondary in vitro and in vivo biological assays. […] Specifically, NCGC00117362 and PP-121 inhibited ovarian cancer adhesion, invasion, and proliferation, whereas milciclib inhibited ovarian cancer invasion and proliferation. […] To evaluate the clinical potential of NCGC00117362, structure - activity relationship studies were performed. […] The three compounds identified have promise as therapeutics for prevention and treatment of ovarian cancer metastasis.
PROTOCOL TABLE (as described by Inglese J, Shamu CE and Guy RK. 2007) SEQUENCE No. (e.g., 1, 2, 3, etc.); […] (e.g., Cells, Incubation, Reagent, etc.); VALUE; DESCRIPTION. 1; Cells; 4 uL; primary human omental fibroblast, black, clear bottom, low base, 1536-well Aurora assay plate. 2; Incubation; 48 hr; 37C. 3; Cells; 3 uL; 1,200 SKOV3ip1-GFP cells. 4; Compounds; 23nL; acoustic dispenser. 5; Incubation; 2 hr; room temperature. 6; Incubation; 16 hr; 37C. 7; Wash; 5 uL; 1x PBS. 8; Fixing; 5 uL; 4% paraformaldehyde (PFA). 9; Incubation; 15 min; room temperature 10; Wash, 5 uL; 1x PBS. 11; Detection; Fluorescence, excitation filter 488 nm, emission filter 509 nm. NOTES (numbers refer to Sequence numbers above) 1. For the 1,536-well format, 40 primary human omental fibroblasts and 400 mesothelial cells were seeded with 0.02 µg fibronectin and 0.02 µg collagen type I in 4 µL of growth media (2.3 mm2; Supplementary Fig. S1A). 2. Assay plates were incubated for 48 hours at 37 C. 3. After incubation, 1,200 SKOV3ip1-GFP were seeded in 3 µL of serum-free media (growth media minus FBS) on top of primary human omental cells. 4. Compounds or controls were added to each well immediately after the addition of the cancer cells. Compounds were screened in four doses (0.36-46 µmol/L), and the plates contained the positive control (Tomatine) in eight doses (0.035-75 µmol/L) and DMSO (equal volume controls) 5 - 6. The plates were incubated at room temperature for 2 hours and then at 37 degrees C for 16 hours. 7 - 10. Following incubation, the media were aspirated and each well washed with PBS (5 µL) and then fixed with 4% paraformaldehyde (PFA; 5 µL). After 15 minutes, the PFA solution was aspirated, PBS (5 µL) was added. 11. The number of GFP-labeled cells analyzed using a fluorescent cytometer TTP LabTech Acumen eX3 using 488 nm excitation filter and 509 nm emission filter. Data was normalized to the DMSO treated for negative and Tomatine treated wells for positive control. REFERENCES: Inglese J, Shamu CE and Guy RK, Reporting data from high throughput screening of small molecule libraries, Nature Chemical Biology, 2007, 3(8): 438-441. doi.org/10.1038/nchembio0807-438. Yasgar A, Shinn P, Jadhav A, Auld DS, Michael S, Zheng W, Austin CP, Inglese J and Simeonov A, Compound Management for Quantitative High-Throughput Screening. J. Assoc. Lab. Auto., 2008, 13: 79-89. doi: 10.1016/j.jala.2007.12.004.
On the technique in general: qHTS replaces the single test concentration by a dilution series.
Turning to `O=C(CSc1cn(CC(=O)N2CCOCC2)c2ccccc12)Nc1ccccc1`, the “activity change, negative = inhibition” value is 0.574%.
As for `COc1cccc(CNC(=O)CN2C(=O)CCc3cc(S(=O)(=O)N4CCOCC4)ccc32)c1`, the “activity change, negative = inhibition” value is 0.82%.
`Cc1nn(-c2ccc(N3CCCCC3)nn2)c(C)c1CCC(=O)NCc1ccc(F)cc1`: the compound was called inactive.
Same read-out and setting: to `CCOC(=O)C1CCC(CN(Cc2ccc(OC)cc2)S(=O)(=O)c2ccc(F)c(C(=O)Nc3cc(C)ccc3C)c2)CC1` (stereo not given) belongs “inactive”.
On to `Cc1c(NC(=O)c2cc(=O)c3ccccc3o2)c(=O)n(-c2ccccc2)n1C`, for which the “activity change, negative = inhibition” value was 0.58%.
Same read-out and setting: to `COc1ccc(C2CC(=O)Nc3c2c(=O)nc2c(C)cccn32)cc1OC` (stereo not given) belongs 12.3%; to `Cn1c(C(=O)Nc2cccc(C(F)(F)F)c2)cc2c(=O)n3ccccc3nc21`, 3.13%; to `COc1cccc(C(=O)NC2=NC(c3ccc(N(C)C)cc3)CC(=O)N2)c1` (stereo not given), 3.44%.
As for `CO[C@H]1O[C@@H]2O[C@@]3(C)CC[C@@H]4[C@@H](C)CC[C@@H]([C@H]1C)[C@@]24OO3`, the “activity change, negative = inhibition” value is -30.6%.
`CC(=O)OC[C@@H]1O[C@@H](n2ccc(=O)[nH]c2=O)[C@H](OC(C)=O)[C@H]1OC(C)=O`: the compound was classed as inactive.
Regarding `CCCN1CCN(CCCNC(=O)Cn2nc(CC)n3c(cc4occc43)c2=O)CC1`, the “activity change, negative = inhibition” value is 0.82%.
Same read-out and setting: next, `COc1ccc2c(C)c(CCC(=O)NCc3ccc(OC)c(OC)c3)c(=O)oc2c1`: -0.405%.
On the same count and under the same terms, to `CON=C(C(=O)N[C@@H]1C(=O)N2C(C(=O)OCOC(=O)C(C)(C)C)=C(C=Cc3scnc3C)CS[C@H]12)c1csc(N)n1` belongs 25.4%; to `CCc1ccc(NC(=O)CSc2nc3c([nH]c4ccccc43)c(=O)n2-c2cccc(OC)c2)cc1`, -0.478%.
Still for that read-out and setting: next, `COc1ccc(-c2cc(C(=O)Nc3sc4c(c3C(N)=O)CCCC4)no2)cc1`: 33.1%; `Cc1ccc(Cn2c(CNC(=O)Cc3cccc(C)c3)nc3cccnc32)cc1`: -12.9%.
Regarding `COc1ccc(Cn2cc(C(=O)c3ccc(C)cc3)c(=O)c3cc(OC)c(OC)cc32)cc1`, the outcome was inactive.
Consider `O=C(CCCn1c(=O)c2cccn2c2cccnc21)NCc1ccc(F)cc1`, for which the outcome was inactive.
`COc1ccc(CN2CCc3nc(Nc4ccccc4)ncc3C2)c(OC)c1OC`: the “activity change, negative = inhibition” value is -5.54%.
Same read-out and setting: to `O=C(Nc1ccc(OC(F)(F)F)cc1)c1cc2c(=O)n3ccccc3nc2s1` belongs 6.53%.
In the case of `COc1cc(OC)cc(C(=O)Nc2cc3nn(-c4ccccc4)nc3cc2Cl)c1`, the “activity change, negative = inhibition” value is -12.1%.
With `CCOc1cc(C2C(C(=O)OC)=C(C)NC3=C2C(=O)c2ccccc23)ccc1O` (stereo not given), the “activity change, negative = inhibition” value is -5.14%.
In the case of `CCc1nccn1S(=O)(=O)c1cc(Br)ccc1Br`, the “activity change, negative = inhibition” value is 9.09%.
In the case of `COc1ccc(CCNCc2c(C(=O)O)c(C)n(Cc3cccc(C)c3)c2C)cc1OC`, the compound was called inactive.
In the case of `CCN(Cc1ccccc1)C(=O)CCS(=O)(=O)c1ccc2c(c1)oc(=O)n2C`, the call was inactive.
As to `O=C(CC1C(=O)N(c2ccccc2)C(=O)N1CCc1cccs1)Nc1ccc(F)cc1` (stereo not given), the result was inactive.
In the case of `Cc1ccc(NC(=O)c2nc(S(=O)(=O)Cc3cccc(C)c3)ncc2Cl)cc1`, the Potency is 3.16 µM (active).
For the compound `COc1cc(Nc2nc(-c3ccc(OC)c(OC)c3)nc3ccccc23)cc(OC)c1`, the Potency is 10 µM (active).
For the compound `COc1ccc(NC(=O)COCc2cc(-c3ccco3)on2)cc1`, the “activity change, negative = inhibition” value was -4.51%.
Turning to `Cn1c(SCC(=O)N2CCCc3ccccc32)ncc(C(=O)Nc2ccc(F)cc2)c1=O`, the “activity change, negative = inhibition” value was -22.2%.
With `CCN1C(=O)c2ccccc2S(=O)c2ccc(C(=O)NCc3ccc(F)cc3)cc21` (stereo not given), the “activity change, negative = inhibition” value is 4.34%.
Regarding `CC=C(C(=CC)c1ccc(O)cc1)c1ccc(O)cc1`, the “activity change, negative = inhibition” value was -8.67%.
As for `CO[C@H]1C[C@@H]2CC[C@@H](C)[C@@](O)(O2)C(=O)C(=O)N2CCCC[C@@H]2C(=O)O[C@H]([C@@H](C)C[C@@H]2CC[C@H](O)[C@H](OC)C2)CC(=O)[C@H](C)C=C(C)[C@@H](O)[C@@H](OC)C(=O)[C@H](C)C[C@H](C)C=CC=CC=C1C`, the “activity change, negative = inhibition” value was 33.7%.
On the same count and under the same terms, to `CCc1nc2nc(C)cc(Nc3ccc(F)c(Cl)c3)n2n1` belongs 27.4%.
For the compound `O=C(c1ccc(C(F)(F)F)cc1)N1CCC(c2nc(-c3ccc(S(=O)(=O)N4CCCC4)cc3)no2)CC1`, the “activity change, negative = inhibition” value is 8.1%.
As to `CCc1ccccc1NC(=O)c1cnn(-c2ccc(F)cc2)c1C1CCNCC1`, the “activity change, negative = inhibition” value was 1.55%.
As to `COc1ccccc1CNC(=O)c1ccc(-n2c(C)cc3c2CCCC3)cc1`, the result was inactive.
For `Cc1cccc(N2CCN(C(=O)c3cc4c(=O)oc5ccccc5c4s3)CC2C)c1` (stereo not given), the compound was classed as inactive.
As for `COc1ccc(NC(=O)C(=O)NCc2ccco2)cc1`, the “activity change, negative = inhibition” value was -4.16%.
As for `Cc1ccc(CNS(=O)(=O)c2ccc(C(=O)N(C)C)s2)cc1`, the compound was called inactive.
With `CCc1cccc(NC(=O)CN(c2ccc(C)c(C)c2)S(=O)(=O)c2ccsc2C(=O)OC)c1`, the “activity change, negative = inhibition” value was 1.97%.
As to `CC=CC[C@@H](C)C(=O)[C@H]1C(=O)N[C@@H](C(C)C)C(=O)N(C)CC(=O)N(C)[C@@H](CC(C)C)C(=O)N[C@@H](C(C)C)C(=O)N(C)[C@@H](CC(C)C)C(=O)N[C@@H](C)C(=O)N[C@H](C)C(=O)N(C)[C@@H](CC(C)C)C(=O)N(C)[C@@H](CC(C)C)C(=O)N(C)[C@@H](C(C)C)C(=O)N1C`, the “activity change, negative = inhibition” value is -11.6%.
Regarding `Cc1ccccc1CNC(=O)c1ccc(NC(=O)N2CCCCc3ccccc32)cc1`, the “activity change, negative = inhibition” value was -3.35%.
As for `COc1ccccc1CNC(=O)C(=O)NCC(c1ccco1)S(=O)(=O)c1ccc(F)cc1` (stereo not given), the “activity change, negative = inhibition” value is 1.95%.
With `Cc1cccc(N2CCN(S(=O)(=O)c3ccc4[nH]c5c(c4c3)CCCCC5)CC2)c1C`, the “activity change, negative = inhibition” value was -7.22%.
